Laboratory results taken from PubChem BioAssay (EPA / NIEHS).
Values joined by “and” are separate entries in the source; they are usually repeats but may differ in a detail not shown here. Identical values can stand only once. Records with an inconclusive call do not appear. Active and inactive are the calls of the source. Rule for the calls: active = hit-call score of the fitted dose curve at least 0.9, where 1 is the maximum; inconclusive = response in the unintended direction; inactive = score below 0.9.

Columns and labels:
[1] = biological target: rat CYP1A2, Cyp1a2 (gene 24297) (UniProt P04799); test: NVS_ADME_rCYP1A2: NovaScreen (NVS) CYP450-related Enzyme Activity (ADME) Assay for rat CYP1A2 (AID 2283115)
Procedure, shortened: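 Cell-free recombinant rat enzyme with fluorogenic substrate, read by fluorescence intensity 1 hour after dosing. Loss of signal versus acetonitrile negative control; primary screen at 10 uM in duplicate, actives followed in concentration series.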

[2] = biological target: rat CYP2A2, Cyp2a2 (gene 24895) (UniProt P15149); test: NVS_ADME_rCYP2A2: NovaScreen (NVS) CYP450-related Enzyme Activity (ADME) Assay for rat CYP2A2 (AID 2283116)
rat CYP2A2, Cyp2a2 (gene 24895), sequence (P15149 whole entry, looked up): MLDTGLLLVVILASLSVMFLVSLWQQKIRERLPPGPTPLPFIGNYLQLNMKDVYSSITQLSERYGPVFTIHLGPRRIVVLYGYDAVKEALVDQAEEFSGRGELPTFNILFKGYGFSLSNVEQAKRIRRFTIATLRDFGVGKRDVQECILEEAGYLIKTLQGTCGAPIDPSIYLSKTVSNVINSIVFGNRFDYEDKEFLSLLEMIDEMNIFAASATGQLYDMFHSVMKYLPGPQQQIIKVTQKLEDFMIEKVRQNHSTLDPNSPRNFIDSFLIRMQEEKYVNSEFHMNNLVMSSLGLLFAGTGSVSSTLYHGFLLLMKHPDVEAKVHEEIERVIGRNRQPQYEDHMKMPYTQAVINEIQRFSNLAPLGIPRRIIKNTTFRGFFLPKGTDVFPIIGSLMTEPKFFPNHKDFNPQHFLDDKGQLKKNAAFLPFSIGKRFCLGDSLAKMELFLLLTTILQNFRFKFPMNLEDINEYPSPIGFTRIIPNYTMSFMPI
Procedure, shortened: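 Cell-free recombinant rat CYP2A2 activity with fluorogenic substrate, fluorescence read 0.2 h after dosing. Chemicals screened at 10 uM in duplicate, hits then run in concentration-response up to 20 uM; signal loss versus acetonitrile baseline.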

[3] = biological target: rat CYP2C11, Cyp2c11 (gene 29277) (UniProt P08683); test: NVS_ADME_rCYP2C11: NovaScreen (NVS) CYP450-related Enzyme Activity (ADME) Assay for rat CYP2C11 (AID 2283118)
rat CYP2C11, Cyp2c11 (gene 29277), sequence (P08683 whole entry, looked up): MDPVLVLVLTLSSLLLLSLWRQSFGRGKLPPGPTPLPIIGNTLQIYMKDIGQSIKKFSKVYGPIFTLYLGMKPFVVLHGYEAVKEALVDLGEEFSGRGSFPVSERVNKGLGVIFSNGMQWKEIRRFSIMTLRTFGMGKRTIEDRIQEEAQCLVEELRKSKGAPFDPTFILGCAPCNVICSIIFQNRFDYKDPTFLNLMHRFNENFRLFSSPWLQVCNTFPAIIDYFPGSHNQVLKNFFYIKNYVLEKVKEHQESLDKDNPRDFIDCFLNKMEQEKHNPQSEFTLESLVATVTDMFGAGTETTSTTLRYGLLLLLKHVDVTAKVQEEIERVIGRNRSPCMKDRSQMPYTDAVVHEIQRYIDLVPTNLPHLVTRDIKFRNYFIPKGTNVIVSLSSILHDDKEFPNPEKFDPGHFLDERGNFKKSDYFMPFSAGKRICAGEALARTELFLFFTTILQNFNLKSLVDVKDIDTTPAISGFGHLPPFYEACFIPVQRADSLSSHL
Procedure, shortened: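 Cell-free recombinant rat enzyme with fluorescent substrate; readout 0.33 h after dosing, loss of signal versus acetonitrile control. Initial duplicate single-point at 10 uM; actives rerun in concentration series.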

[4] = biological target: rat CYP2C12, Cyp2c12 (gene 25011) (UniProt P11510); test: NVS_ADME_rCYP2C12: NovaScreen (NVS) CYP450-related Enzyme Activity (ADME) Assay for rat CYP2C12 (AID 2283119)
rat CYP2C12, Cyp2c12 (gene 25011), sequence (P11510 whole entry, looked up): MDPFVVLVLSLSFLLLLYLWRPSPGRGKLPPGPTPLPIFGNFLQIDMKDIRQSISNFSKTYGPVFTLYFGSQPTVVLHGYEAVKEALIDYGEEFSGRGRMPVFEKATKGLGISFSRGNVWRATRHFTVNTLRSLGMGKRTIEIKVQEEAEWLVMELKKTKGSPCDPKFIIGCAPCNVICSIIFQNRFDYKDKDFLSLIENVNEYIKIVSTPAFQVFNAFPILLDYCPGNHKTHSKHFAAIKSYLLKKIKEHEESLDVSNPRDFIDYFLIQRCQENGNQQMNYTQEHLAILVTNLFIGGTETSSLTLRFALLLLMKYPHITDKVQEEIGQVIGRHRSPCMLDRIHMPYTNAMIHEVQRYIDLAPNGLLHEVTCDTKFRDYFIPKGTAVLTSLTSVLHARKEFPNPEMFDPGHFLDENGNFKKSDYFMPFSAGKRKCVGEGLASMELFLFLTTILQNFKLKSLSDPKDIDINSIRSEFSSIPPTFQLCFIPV
Procedure, shortened: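 Cell-free recombinant rat CYP2C12 activity read by fluorescence 0.5 h after dosing; loss of signal versus acetonitrile control. Primary screen in duplicate at 10 uM; actives then run in concentration-response format.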

rat CYP2C6, gene 293989 = test: NVS_ADME_rCYP2C6: NovaScreen (NVS) CYP450-related Enzyme Activity (ADME) Assay for rat CYP2C6 (AID 2283120)
Procedure, shortened: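 Cell-free recombinant rat CYP2C6 with fluorogenic substrate, read by fluorescence 1 h after dosing; acetonitrile as negative control. Primary screen at 10 uM in duplicate, actives then in concentration-response up to 20 uM.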

[5] = biological target: rat CYP2C13, Cyp2c13 (gene 171521) (UniProt P20814); test: NVS_ADME_rCYP2C13: NovaScreen (NVS) CYP450-related Enzyme Activity (ADME) Assay for rat CYP2C13 (AID 2283121)
rat CYP2C13, Cyp2c13 (gene 171521), sequence (P20814 whole entry, looked up): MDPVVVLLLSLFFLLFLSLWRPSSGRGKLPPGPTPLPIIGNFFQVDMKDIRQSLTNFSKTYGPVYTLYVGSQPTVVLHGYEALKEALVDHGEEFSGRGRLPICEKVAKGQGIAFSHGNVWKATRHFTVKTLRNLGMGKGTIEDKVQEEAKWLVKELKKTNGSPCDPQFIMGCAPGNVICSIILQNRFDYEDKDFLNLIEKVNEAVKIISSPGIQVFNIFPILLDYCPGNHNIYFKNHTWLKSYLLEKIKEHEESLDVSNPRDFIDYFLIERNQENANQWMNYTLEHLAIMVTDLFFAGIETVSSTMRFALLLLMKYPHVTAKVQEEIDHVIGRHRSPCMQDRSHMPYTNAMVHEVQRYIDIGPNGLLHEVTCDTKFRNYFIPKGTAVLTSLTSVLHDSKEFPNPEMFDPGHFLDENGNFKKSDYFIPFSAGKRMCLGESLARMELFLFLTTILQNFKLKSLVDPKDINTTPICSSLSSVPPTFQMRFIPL
Procedure, shortened: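 Recombinant rat CYP2C13 with fluorogenic substrate, 0.75 h cell-free incubation; primary screen in duplicate at 10 uM, actives followed in concentration series. Fluorescence loss relative to acetonitrile control indicates inhibition.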

rat CYP3A1, gene 25642 = test: NVS_ADME_rCYP3A1: NovaScreen (NVS) CYP450-related Enzyme Activity (ADME) Assay for rat CYP3A1 (AID 2283126)
Procedure, shortened: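 Cell-free recombinant CYP assay with fluorescent substrate, read 0.5 h after dosing. Screened at 10 uM in duplicate, hits at up to 20 uM in concentration-response; loss of signal versus acetonitrile baseline.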

[6] = biological target: rat CYP3A2, Cyp3a2 (gene 266682) (UniProt P05183); test: NVS_ADME_rCYP3A2: NovaScreen (NVS) CYP450-related Enzyme Activity (ADME) Assay for rat CYP3A2 (AID 2283128)
rat CYP3A2, Cyp3a2 (gene 266682), sequence (P05183 whole entry, looked up): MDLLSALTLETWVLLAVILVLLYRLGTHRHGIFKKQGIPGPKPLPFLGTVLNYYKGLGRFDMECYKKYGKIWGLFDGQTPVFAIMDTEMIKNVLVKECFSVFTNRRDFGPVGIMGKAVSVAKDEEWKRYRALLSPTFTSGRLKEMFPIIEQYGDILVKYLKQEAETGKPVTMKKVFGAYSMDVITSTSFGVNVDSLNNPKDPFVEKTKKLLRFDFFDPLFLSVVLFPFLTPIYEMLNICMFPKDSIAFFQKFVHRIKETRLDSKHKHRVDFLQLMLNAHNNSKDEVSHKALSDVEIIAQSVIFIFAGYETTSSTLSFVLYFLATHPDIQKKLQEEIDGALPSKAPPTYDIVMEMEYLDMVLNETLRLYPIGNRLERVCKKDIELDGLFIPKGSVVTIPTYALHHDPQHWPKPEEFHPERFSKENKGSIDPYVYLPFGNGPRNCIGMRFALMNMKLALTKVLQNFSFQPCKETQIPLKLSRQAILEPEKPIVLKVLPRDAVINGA
Procedure, shortened: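 Cell-free rat CYP3A2 enzyme assay with fluorescent substrate, read 0.5 h after dosing. Primary duplicate screen at 10 uM; actives run in concentration-response up to 20 uM, relative to acetonitrile baseline.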

[7] = biological target: human Acetylcholinesterase (AChE), ACHE (gene 43) (UniProt P22303); test: NVS_ENZ_hAChE: NovaScreen (NVS) Enzymatic Assay for human Acetylcholinesterase (AChE) (AID 2283129)
Procedure, shortened: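 Cell-free colorimetric enzyme-activity assay; compounds read 0.33 hour after dosing, loss of signal vs DMSO baseline. Primary screen in duplicate at 25 uM single concentration, with active compounds retested in concentration series.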

rat CYP2B1, gene 24300 = test: NVS_ADME_rCYP2B1: NovaScreen (NVS) CYP450-related Enzyme Activity (ADME) Assay for rat CYP2B1 (AID 2283117)
Procedure, shortened: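 Recombinant rat CYP2B1 with fluorogenic substrate, read at 0.75 h. Primary screen in duplicate at 10 uM; compounds meeting threshold (e.g., 30% inhibition) re-run in concentration-response up to 20 uM. Fitted against acetonitrile control.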

[8] = biological target: rat CYP2D1, Cyp2d1 (gene 266684) (UniProt P10633); test: NVS_ADME_rCYP2D1: NovaScreen (NVS) CYP450-related Enzyme Activity (ADME) Assay for rat CYP2D1 (AID 2283122)
rat CYP2D1, Cyp2d1 (gene 266684), sequence (P10633 whole entry, looked up): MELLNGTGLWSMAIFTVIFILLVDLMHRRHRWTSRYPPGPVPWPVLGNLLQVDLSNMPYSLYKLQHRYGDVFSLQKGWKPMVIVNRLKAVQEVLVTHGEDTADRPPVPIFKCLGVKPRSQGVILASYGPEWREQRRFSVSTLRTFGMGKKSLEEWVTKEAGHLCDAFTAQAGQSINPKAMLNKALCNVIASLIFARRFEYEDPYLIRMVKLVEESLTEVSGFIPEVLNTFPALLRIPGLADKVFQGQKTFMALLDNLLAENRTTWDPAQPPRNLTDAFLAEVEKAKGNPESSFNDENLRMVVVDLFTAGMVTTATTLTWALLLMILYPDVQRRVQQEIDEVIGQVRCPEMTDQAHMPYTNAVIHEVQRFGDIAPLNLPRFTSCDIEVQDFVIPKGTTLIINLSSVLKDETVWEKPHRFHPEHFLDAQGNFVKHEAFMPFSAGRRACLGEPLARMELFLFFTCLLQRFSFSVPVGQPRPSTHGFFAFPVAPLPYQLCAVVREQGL
Procedure, shortened: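 Cell-free fluorescence enzyme-activity assay on extracted rat CYP2D1 protein, read 0.75 h after dosing. Primary screen in duplicate at 10 uM; qualifying chemicals then run in concentration-response to 20 uM max, loss-of-signal versus acetonitrile baseline.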

[9] = biological target: rat CYP2D2, Cyp2d26 (gene 25053) (UniProt P10634); test: NVS_ADME_rCYP2D2: NovaScreen (NVS) CYP450-related Enzyme Activity (ADME) Assay for rat CYP2D2 (AID 2283124)
rat CYP2D2, Cyp2d26 (gene 25053), sequence (P10634 whole entry, looked up): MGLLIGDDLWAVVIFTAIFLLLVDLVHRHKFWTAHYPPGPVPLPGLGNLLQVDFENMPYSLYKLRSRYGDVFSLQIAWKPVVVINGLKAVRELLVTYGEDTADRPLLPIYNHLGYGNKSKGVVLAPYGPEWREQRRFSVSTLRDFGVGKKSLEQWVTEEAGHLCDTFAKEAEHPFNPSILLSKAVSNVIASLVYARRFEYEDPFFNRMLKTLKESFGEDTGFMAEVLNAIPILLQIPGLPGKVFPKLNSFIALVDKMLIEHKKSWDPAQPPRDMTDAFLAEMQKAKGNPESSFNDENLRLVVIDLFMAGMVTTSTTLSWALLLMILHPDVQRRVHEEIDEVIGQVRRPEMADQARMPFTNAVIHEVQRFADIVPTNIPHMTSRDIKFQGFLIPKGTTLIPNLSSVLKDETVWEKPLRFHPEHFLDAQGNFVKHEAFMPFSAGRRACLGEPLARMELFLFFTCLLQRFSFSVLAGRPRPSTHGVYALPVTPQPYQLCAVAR
Procedure, shortened: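 Recombinant rat CYP2D2 in a cell-free fluorogenic activity assay, fluorescence read 0.75 h after dosing. Primary screen in duplicate at 10 uM; actives re-run singly in concentration-response to 20 uM, relative to acetonitrile.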

Caspase-3 (Homo sapiens) = Caspase-3 (Homo sapiens) (UniProt P42574); test: NVS_ENZ_hCASP3: NovaScreen (NVS) Enzymatic Assay for human Caspase 3 (CASP3) (AID 2283139)
Procedure, shortened: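 Recombinant human caspase-3 from E. coli with a fluorogenic substrate, read by fluorescence 1 h after dosing. Primary screen in duplicate at 25 uM. Actives (for example ≥30% inhibition) rerun as concentration-response up to 50 uM.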

[10] = biological target: human AMP-activated Protein Kinase, alpha 1 (AMPKa1), PRKAA1 (gene 5562) (UniProt Q13131); test: NVS_ENZ_hAMPKa1: NovaScreen (NVS) Enzymatic Assay for human AMP-activated Protein Kinase, alpha 1 (AMPKa1) (AID 2283130)
human AMP-activated Protein Kinase, alpha 1 (AMPKa1), PRKAA1 (gene 5562), sequence (Q13131 whole entry, looked up): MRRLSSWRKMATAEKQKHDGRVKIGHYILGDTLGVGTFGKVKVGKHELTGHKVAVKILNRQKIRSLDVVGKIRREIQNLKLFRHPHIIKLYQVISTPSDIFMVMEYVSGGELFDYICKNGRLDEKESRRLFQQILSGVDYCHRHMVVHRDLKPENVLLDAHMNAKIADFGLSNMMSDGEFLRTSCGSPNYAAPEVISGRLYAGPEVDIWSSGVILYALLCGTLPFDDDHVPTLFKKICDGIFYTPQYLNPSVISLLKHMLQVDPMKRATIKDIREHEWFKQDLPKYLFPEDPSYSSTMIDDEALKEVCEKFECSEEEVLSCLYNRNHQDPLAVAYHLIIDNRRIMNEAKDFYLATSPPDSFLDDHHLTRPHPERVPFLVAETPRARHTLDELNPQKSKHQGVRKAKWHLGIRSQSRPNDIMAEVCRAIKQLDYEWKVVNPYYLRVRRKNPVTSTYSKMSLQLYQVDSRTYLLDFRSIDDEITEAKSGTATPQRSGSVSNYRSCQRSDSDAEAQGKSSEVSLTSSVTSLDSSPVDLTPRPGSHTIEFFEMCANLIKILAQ
Procedure, shortened: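 Recombinant human AMPKα1 activity was measured cell-free by fluorescent substrate conversion with electrophoretic mobility-shift separation, 1 h after dosing. Duplicate single-point screening was at 25 uM; actives (≥30% inhibition) were retested in concentration-response up to 50 uM.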

[11] = biological target: human Caspase 5 (CASP5), CASP5 (gene 838) (UniProt P51878); test: NVS_ENZ_hCASP5: NovaScreen (NVS) Enzymatic Assay for human Caspase 5 (CASP5) (AID 2283137)
human Caspase 5 (CASP5), CASP5 (gene 838), sequence (P51878 whole entry, looked up): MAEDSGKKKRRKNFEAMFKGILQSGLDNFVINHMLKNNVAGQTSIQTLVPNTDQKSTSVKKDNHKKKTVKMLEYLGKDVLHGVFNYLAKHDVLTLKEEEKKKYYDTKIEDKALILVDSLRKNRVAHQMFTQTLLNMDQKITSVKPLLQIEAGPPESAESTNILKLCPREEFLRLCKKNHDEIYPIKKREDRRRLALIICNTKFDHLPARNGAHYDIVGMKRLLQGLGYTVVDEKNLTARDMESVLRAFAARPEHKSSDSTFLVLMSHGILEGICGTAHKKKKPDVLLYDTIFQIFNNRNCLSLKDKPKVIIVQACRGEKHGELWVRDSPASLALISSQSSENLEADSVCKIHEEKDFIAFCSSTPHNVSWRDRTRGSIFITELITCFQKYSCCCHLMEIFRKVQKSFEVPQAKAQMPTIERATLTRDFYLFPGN
Procedure, shortened: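 Cell-free protease assay with bacterially expressed CASP5 and a fluorescent substrate, measured at 2 h. Values fitted relative to DMSO as baseline, from concentration-response series topping at 50 uM.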

[12] = biological target: human AKT serine/threonine Kinase 1 (AKT1), AKT1 (gene 207) (UniProt P31749); test: NVS_ENZ_hAKT1: NovaScreen (NVS) Enzymatic Assay for human AKT serine/threonine Kinase 1 (AKT1) (AID 2283138)
Procedure, shortened: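 Signal loss relative to DMSO, measured by fluorescence after electrophoretic separation of substrate and product, indicates inhibition of recombinant enzyme. Readings at 1 h; screening at 25 uM, follow-up curves up to 50 uM.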

Caspase-1 (Homo sapiens) = Caspase-1 (Homo sapiens) (UniProt P29466); test: NVS_ENZ_hCASP1: NovaScreen (NVS) Enzymatic Assay for human Caspase 1 (CASP1) (AID 2283132)
Procedure, shortened: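 Cell-free enzymatic assay with E. coli-expressed recombinant protein; fluorescence intensity read 1 hour after dosing. Single-concentration duplicate screen at 25 uM, then concentration-response up to 50 uM; activity fitted relative to DMSO, loss of signal meaning inhibition.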

[13] = biological target: human Caspase 10 (CASP10), CASP10 (gene 843) (UniProt Q92851); test: NVS_ENZ_hCASP10: NovaScreen (NVS) Enzymatic Assay for human Caspase 10 (CASP10) (AID 2283133)
human Caspase 10 (CASP10), CASP10 (gene 843), sequence (Q92851 whole entry, looked up): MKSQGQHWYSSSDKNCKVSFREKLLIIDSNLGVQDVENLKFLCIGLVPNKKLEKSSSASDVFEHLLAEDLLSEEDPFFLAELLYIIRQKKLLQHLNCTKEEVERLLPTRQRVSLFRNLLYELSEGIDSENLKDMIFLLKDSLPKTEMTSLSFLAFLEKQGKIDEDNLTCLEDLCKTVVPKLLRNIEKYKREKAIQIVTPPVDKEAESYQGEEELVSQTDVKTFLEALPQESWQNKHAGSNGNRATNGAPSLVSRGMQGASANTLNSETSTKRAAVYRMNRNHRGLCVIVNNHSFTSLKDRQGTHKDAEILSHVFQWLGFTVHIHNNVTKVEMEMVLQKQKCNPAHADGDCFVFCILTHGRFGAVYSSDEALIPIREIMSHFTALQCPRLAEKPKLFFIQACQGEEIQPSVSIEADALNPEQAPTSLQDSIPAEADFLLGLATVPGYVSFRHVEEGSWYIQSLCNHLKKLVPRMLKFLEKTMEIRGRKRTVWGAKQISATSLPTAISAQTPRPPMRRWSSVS
Procedure, shortened: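 Recombinant human caspase-10 from E. coli, cell-free fluorogenic substrate assay read 1 h after dosing. Primary duplicate screen at 25 uM; hits (e.g. ≥30% inhibition) run singly in concentration-response up to 50 uM, normalised to DMSO.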

[14] = biological target: human Acid Phosphatase 1 (ACP1), ACP1 (gene 52) (UniProt P24666); test: NVS_ENZ_hACP1: NovaScreen (NVS) Enzymatic Assay for human Acid Phosphatase 1 (ACP1) (AID 2283136)
Procedure, shortened: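 Recombinant enzyme expressed in Sf9 cells, tested cell-free; activity read by fluorescence with electrophoretic mobility shift separation of substrate and product, 1.5 h after dosing. Primary screen in duplicate at 25 uM, actives then run in concentration series; loss of signal versus DMSO.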

With `COP(=S)(OC)Oc1ccc([N+](=O)[O-])cc1` the outcome [1] was “inactive”, the AC50 [2] was 5.69 µM (active) and the AC50 [3] was 2.77 µM (active). For the same molecule, the AC50 [4] was 6.47 µM (active), the AC50 (rat CYP2C6, gene 293989) was 344 nM (active) and the AC50 [5] was 6.55 µM (active). For the same molecule, the AC50 (rat CYP3A1, gene 25642) was 6.49 µM (active), the AC50 [6] was 4970 nM (active) and the outcome [7] was “inactive”.
With `CC(C)(C)C(O)/C(=C\c1ccc(Cl)cc1Cl)n1cncn1` (stereo not given) the AC50 [2] was 0.0195 µM (active), the AC50 (rat CYP2B1, gene 24300) was 0.0164 µM (active) and the AC50 [3] was 0.369 µM (active). The AC50 [4] was 1.25 µM (active), the AC50 [5] was 0.281 µM (active) and the AC50 [8] was 0.603 µM (active). The AC50 [9] was 0.837 µM (active), the AC50 (rat CYP3A1, gene 25642) was 0.631 µM (active) and the AC50 [6] was 669 nM (active).
In the case of `O=C(Nc1ccccc1)Nc1cnns1`, the outcome [1] is reported as “inactive”, the outcome [4] is reported as “inactive” and the outcome [5] is reported as “inactive”. The AC50 [8] was 8.7 µM (active) and the AC50 [9] was 4.41 µM (active).
For `COc1nn(CSP(=S)(OC)OC)c(=O)s1`, the AC50 [2] was 4.97 µM (active), the AC50 (rat CYP2B1, gene 24300) was 2.65 µM (active) and the AC50 [3] was 0.564 µM (active). The AC50 (rat CYP2C6, gene 293989) was 258 nM (active), the AC50 (rat CYP3A1, gene 25642) was 4.25 µM (active) and the AC50 [6] was 774 nM (active).
`CNC(=O)Oc1ccccc1OC(C)C` was tested, and the outcome [4] was “inactive” and the AC50 [7] was 25 µM (active).
`CCOC1Oc2ccc(OS(C)(=O)=O)cc2C1(C)C` (stereo not given) was tested, and the AC50 [2] was 6.21 µM (active), the AC50 [3] was 4.18 µM (active) and the AC50 [4] was 2.33 µM (active). For the same molecule, the AC50 [5] was 7.5 µM (active), the outcome [8] was “inactive” and the AC50 (rat CYP3A1, gene 25642) was 6.95 µM (active). The outcome (Caspase-3 (Homo sapiens)) was “inactive”.
`Oc1ccc(Cl)cc1Cc1ccccc1` was tested, and the AC50 (rat CYP2B1, gene 24300) was 6.42 µM (active), the AC50 [3] was 7.16 µM (active) and the AC50 (rat CYP2C6, gene 293989) was 5190 nM (active). The AC50 [5] was 6.35 µM (active), the AC50 [8] was 10 µM (active) and the AC50 [9] was 5.11 µM (active). The AC50 (rat CYP3A1, gene 25642) was 8.2 µM (active), the outcome [10] was “inactive” and the outcome [11] was “inactive”. The outcome [12] was “inactive”.
For `C[C@H]1[C@H](c2ccc(Cl)cc2)SC(=O)N1C(=O)NC1CCCCC1`, the outcome (Caspase-3 (Homo sapiens)) was “inactive”.
For `O=S(=O)(O)C(F)(F)C(F)(F)C(F)(F)C(F)(F)C(F)(F)C(F)(F)C(F)(F)C(F)(F)F`, the outcome [2] was “inactive”, the AC50 [3] was 0.0854 µM (active) and the outcome (rat CYP3A1, gene 25642) was “inactive”. The AC50 [10] was 15.7 µM (active) and 5.63 µM (active), the outcome (Caspase-1 (Homo sapiens)) was “inactive” and the outcome [13] was “inactive”. The AC50 [14] was 24.7 µM (active), the AC50 [11] was 26.7 µM (active) [middle of 4 runs] and the AC50 [12] was 46.7 µM (active).
For `CC1(C)C(C=C(Cl)Cl)C1C(=O)OC(C#N)c1ccc(F)c(Oc2ccccc2)c1` (stereo not given), the outcome (Caspase-1 (Homo sapiens)) was “inactive”.
For `CC[C@H](C)[C@H]1O[C@]2(C=C[C@@H]1C)C[C@@H]1C[C@@H](C/C=C(\C)[C@@H](O[C@H]3C[C@H](OC)[C@@H](O[C@H]4C[C@H](OC)[C@@H](O)[C@H](C)O4)[C@H](C)O3)[C@@H](C)/C=C/C=C3\CO[C@@H]4[C@H](O)C(C)=C[C@@H](C(=O)O1)[C@]34O)O2` (tested in a mixture with another compound), the outcome [2] was “inactive”, the outcome (rat CYP2B1, gene 24300) was “inactive” and the AC50 [5] was 10 µM (active). For the same molecule, the AC50 [9] was 2.23 µM (active), the AC50 (rat CYP3A1, gene 25642) was 8.86 µM (active) and the AC50 [10] was 31.2 µM (active).
